TCR act – Activators of T cell receptors: qHTS campaign; primary human leukocytes, anti-CD3, IL-2 HTRF, 48 h; 330,000 tested, under 10 active; Potency, µM (series often up to 9.22 µM), inactives show at the highest dose activation of IL-2 secretion, actives largely listed as activators; further: % of control where 0% means no effect
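Primary human leukocytes incubated 48 hr with anti-CD3 beads plus compound, without co-stimulation. Secreted IL-2 measured by HTRF (europium cryptate/d2 anti-IL-2 pair, 320 nm excitation, 665 nm emission).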
AT treatment – qHTS Assay for Identifying a Potential Treatment of Ataxia-Telangiectasia; F2112 A-T fibroblasts, KAP-1 phosphorylation AlphaLISA; neocarzinostatin DNA damage 30 min before lysis; Potency, µM (highest dose often 57.5 µM), for the others: at the highest dose activation, actives largely listed as activators; hit rate 0.19% among 320,000; AID 485349, 2010; further: potency means the concentration at half of the fitted maximal effect; % of control where 0% means no effect; nearly all actives have a fitted effect of over 45% in size
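ATM-like activity read as KAP-1 phosphorylation via AlphaLISA donor/acceptor antibody pairs after lysis and 6 hr at 25C. Cells were ATM-null patient fibroblasts (F2112, hTERT), dosed 60 min, then exposed to the DSB inducer NCS for 30 min.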
ClpP mod – qHTS Assay for Activators of ClpP; ATP-dependent Clp protease proteolytic subunit (Bacillus subtilis (strain 168)), P80244; purified B. subtilis ClpP, FRET peptide cleavage, 20 min; Potency, µM (titrated, usually from 57.5 µM), without a hit: at the top dose activity change, negative = active; hit rate 1.9% among 340,000; active means well fitted falling curve with a large enough effect; inconclusive means small, poorly fitted or top-dose-only effect; inactive means no such curve, though single readings can be large or run the other way; further: potency means the concentration at half of the fitted maximal effect; the source files actives as falling curves though it sought activators and does not explain the sign; nearly all actives have a fitted effect of over 65% in size
Target sequence (P80244 whole entry, looked up): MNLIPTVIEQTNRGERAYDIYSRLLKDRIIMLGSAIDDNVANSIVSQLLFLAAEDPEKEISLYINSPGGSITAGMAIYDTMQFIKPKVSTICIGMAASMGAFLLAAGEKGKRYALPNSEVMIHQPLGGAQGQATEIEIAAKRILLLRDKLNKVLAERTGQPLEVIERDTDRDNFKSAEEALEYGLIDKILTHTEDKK
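Buffer: 100 mM Tris/HCl pH8, 100 mM KCl, 0.05% low protease BSA, 2.5% glycerol, 0.01% Tween-20. ClpP 10 microg/mL final; 20 min RT; delta FRET normalized to ADEP and DMSO controls.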
MBNL1-CUG inh – qHTS Assay for Inhibitors of MBNL1-poly(CUG) RNA binding; TR-FRET MBNL1-His/biotin-(CUG)12 binding, 665/545 ratio; Potency, µM (titrated, usually from 57.5 µM), inactives show at the highest dose activity change, negative = inhibition, most hits filed as inhibitors; AID 2675, 2010; hit rate 0.036% among 280,000; active means well fitted inhibition curve with a large enough effect in the signal ratio, with a control signal flat, not every such curve was filed as active; inconclusive means small, poorly fitted or top-dose-only effect, or effect the other way, or a change in a side signal; inactive means no such curve, though single readings can be large or run the other way; the % refers to the signal ratio; further: potency means the concentration at half of the fitted maximal effect; on the % scale 0 is the no-effect control and ±100 the full control effect
Target sequence (Q9NR56 whole entry, looked up): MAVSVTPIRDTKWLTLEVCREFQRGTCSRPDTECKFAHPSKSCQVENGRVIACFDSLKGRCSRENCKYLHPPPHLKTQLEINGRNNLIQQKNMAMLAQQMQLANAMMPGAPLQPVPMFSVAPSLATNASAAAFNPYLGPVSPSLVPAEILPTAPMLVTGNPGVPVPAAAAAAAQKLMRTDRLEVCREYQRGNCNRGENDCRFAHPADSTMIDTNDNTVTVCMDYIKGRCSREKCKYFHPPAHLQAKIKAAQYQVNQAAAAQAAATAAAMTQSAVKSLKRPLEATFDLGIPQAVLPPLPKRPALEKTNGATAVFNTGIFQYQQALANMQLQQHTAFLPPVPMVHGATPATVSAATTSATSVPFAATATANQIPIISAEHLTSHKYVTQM
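Compounds (final 92 nM to 58 uM) are added to His-tagged MBNL1 and biotin-(CUG)12, then terbium anti-His antibody and streptavidin-XL665 (5 nM final). After 60 min at room temperature, the 665/545 nm ratio is read.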
Mito fusion act – qHTS Assay for Small Molecule Inhibitors of Mitochondrial Division or Activators of Mitochondrial Fusion; hit rate 0.23% among 320,000; Potency, µM (doses to about 46.1 µM), without a hit: at the top dose growth rescue (activation), most hits filed as activators; S. cerevisiae fusion-defective mutant growth rescue, CellTiterGlo 48 h; further: potency means the concentration at half of the fitted maximal effect; % of control where 0% means no effect; nearly all actives have a fitted effect of over 45% in size
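Luminescent cell viability in 1536-well qHTS format served as the measure of rescued growth in ts fusion-mutant S. cerevisiae cultured on non-fermentable YPEG for 48 hours at 37C.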
Glioma ERSR ind – qHTS for Inducers of the Endoplasmic Reticulum Stress Response (ERSR) in Human Glioma: qHTS | U87-MG GRP78 promoter luciferase reporter, 16 h | Potency, µM, for inactives: at the highest dose activation, most hits filed as activators | hit rate 0.02% among 420,000; further: potency means the concentration at half of the fitted maximal effect; series mostly up to about 76 µM; % of control where 0% means no effect; nearly all actives have a fitted effect of over 35% in size
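Stably transfected U87-MG glioma cells carrying a GRP78-based luciferase sensor; 16 h compound incubation. Luminescence end-point read 10 min after Bright-Glo addition at room temperature.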
Active calls of the source: *; ? = inconclusive; / = no result shown; ! = not active in a repeat; [ ] = another dose, or the depositor's remark. Most compounds without a hit are left out; they make up all but 1.8% or so of the library. Unless noted, the call rests on the fitted dose curve; in most records, active means well fitted curve in the direction sought with a large enough effect; inconclusive means small, poorly fitted or top-dose-only effect, or another doubt; inactive means no such curve, though single readings can be large; an effect the other way counts as inactive or inconclusive.

SMILES	TCR act	AT treatment	ClpP mod	MBNL1-CUG inh	Mito fusion act	Glioma ERSR ind
Cc1sc2ncnc(N3CCC(C(=O)Nc4cc(Cl)ccc4Cl)CC3)c2c1C	0.6%	4.8%	-4.7%	/	?	-2.5%
O=C(Nc1cccc2ccccc12)N1CC=CCC1	1.3%	1.6%	28.2µM*	3.1%	1.0%	1.8%
COc1cc(/C=C2\SC(=S)N(Nc3ccccc3)C2=O)ccc1O	-1.2%	-19.0%	28.2µM*	/	14.5%	3.3%
CC(C)(C)n1ncc2c(=O)n(Cc3cc(F)ccc3Cl)cnc21	/	/	/	/	/	-2.7%
O=c1c2[nH]c3ccccc3c2ncn1Cc1ccccn1	-1.8%	23.1%	28.2µM*	-3.8%	-2.0%	-0.7%
C=CCNc1nc(N2CCCC2)nc2ccccc12	-5.4%	1.2%	31.6µM*	-5.6%	1.1%	-6.2%
CCN(CC)CCCN(Cc1cc2cc3c(cc2[nH]c1=O)OCO3)C(=O)Nc1ccccc1OC	-3.9%	-0.8%	31.6µM*	-0.7%	-2.5%	1.8%
CCc1cc2c(nc1CC)CCN(CC/C(C)=N/OC[C@@H](O)[C@@H]1O[C@@H]3OC(C)(C)O[C@@H]3[C@H]1O)C2	/	/	/	/	/	-4.2%
NC(=O)c1ccc(NC(=O)COC(=O)C2(c3ccccc3F)CCCC2)cc1	-0.7%	18.4%	1.2%	-6.0%	0.8%	-6.3%
O=C(Nc1cccnc1Cl)c1cnn2c1NC(=C1CC1)C=C2C(F)F	/	/	175.7%	/	/	-3.3%
CN(CCO)C(=O)c1cn(C2CCCN(Cc3cccc4ccccc34)C2)nn1 (stereo unspecified)	/	/	/	/	/	-2.6%
CCOC(=O)C1CCCN(c2nc3c(S(=O)(=O)c4ccc(Br)cc4)nnn3c3ccsc23)C1 (stereo unspecified)	/	/	11.2µM*	/	/	1.2%
O=C(Cc1ccc(-c2ccccc2)cc1)NO	/	/	-4.3%	/	/	3.0%
O=C(Cc1ccc([N+](=O)[O-])cc1)Nc1nnc(C2CC2)s1	-0.7%[46.1 µM]	-1.0%	25.1µM*	-0.3%	-1.3%	-4.3%
Cc1[nH]c2ccccc2c1-c1csc(NC(=O)CSCCO)n1	-2.1%	-0.4%	0.3%	8.1%	20µM*	5.8%
COc1ccc(NS(=O)(=O)c2cccc(-c3nnc(-c4ccccc4)o3)c2)cc1	-3.7%[46.1 µM]	/	1.1%	?	12.6µM*	0.3%
O=C(NC[C@@H]1CCCN2CCCC[C@H]12)c1cnn(-c2nccc(-c3cc4ccccc4o3)n2)c1C1CC1	/	/	/	/	/	-5.7%
COC(=O)Cn1c(=NC(=O)c2cc(-c3cccs3)nc3ccccc23)sc2cc(S(N)(=O)=O)ccc21	0.9%[46.1 µM]	2.3%	?	5.2%	-5.7%	-1.0%
CCC1(C2CCN(Cc3cccc(Cl)c3)CC2)NC(=O)N(CC2COc3ccccc3O2)C1=O (stereo unspecified)	/	/	/	/	/	-2.9%
CC(NC(=O)c1cccnc1)c1nnc2n1CCN(Cc1ccc(-c3ccccc3Cl)o1)CC2 (stereo unspecified)	/	/	/	/	/	-1.3%
CCN(CC)c1ccc2c(C)c(Cl)c(=O)oc2c1	/	1.7%	/	-6.2%	-0.3%	10.3%
CCOC(=O)Cc1c(C)nc2cc(-c3ccc(Cl)cc3)[nH]n2c1=O	4.2%	-12.1%	28.2µM*	4.9%	-1.3%	1.0%
O=C(CN1CCN(S(=O)(=O)c2ccc(F)cc2)CC1)Nc1ccc(F)cc1F	-3.3%	0.5%	-1.0%	-1.9%	35.5µM*	3.6%
CCN1CCCC1Cn1cnc2c([nH]c3cccc(Cl)c32)c1=O (stereo unspecified)	-82.6%	-1.8%	31.6µM*	-6.8%	4.8%	-1.3%
CCn1c2c(c(=O)n3ncc(C(=O)Nc4cc(Cl)ccc4C)c13)CN(Cc1ccc(OC)cc1)CC2	/	/	-8.7%	/	/	-2.1%
SMILES	TCR act	AT treatment	ClpP mod	MBNL1-CUG inh	Mito fusion act	Glioma ERSR ind
CCC1CCCN1Cn1cnc2c([nH]c3ccc(OC)cc32)c1=O (stereo unspecified)	2.1%	/	17.8µM*	0.0%	0.9%	-8.7%
Cc1ccc(NC(=O)c2cc([N+](=O)[O-])ccc2NCc2cccnc2)cc1Cl	3.8%	0.0%	-4.5%	16.2%	10.6%	-1.9%
COCc1cc(=O)n2[nH]c(-c3ccc(C)cc3)cc2n1	2.1%	4.1%	20µM*	-9.3%	3.3%	1.8%
CN[C@H](CC(C)C)C(=O)N[C@H]1C(=O)N[C@@H](CC(N)=O)C(=O)N[C@H]2C(=O)N[C@H]3C(=O)N[C@H](C(=O)N[C@H](C(=O)O)c4cc(O)cc(O)c4-c4cc3ccc4O)[C@H](O)c3ccc(c(Cl)c3)Oc3cc2cc(c3O[C@@H]2OC(CO)[C@@H](O)[C@H](O)[C@H]2O[C@H]2C[C@](C)(N)[C@H](O)[C@H](C)O2)Oc2ccc(cc2Cl)[C@H]1O (stereo partly specified)	/	/	/	/	/	-2.7%
COC(=O)CCCC1=CC2=CC(=O)C(C)(OC(=O)c3cccs3)C(=O)C2=CN1C1CCCCC1 (stereo unspecified)	-2.9%	25.1µM*	-2.2%	?	-3.5%	-4.2%
CCOC(=O)CCc1c(C)nc2cc(-c3ccc(F)cc3)[nH]n2c1=O	-7.2%	-3.8%	25.1µM*	-1.9%	0.1%	-2.4%
Cc1nc2sc(C(N)=O)c(N)c2c2c1CCCC2	4.0%	8.91µM*	/	?	-2.1%	-3.9%
CSc1ccc(/C=C/C(=O)c2ccc(O)cc2)cc1	1.4%[46.1 µM]	-2.1%	-1.5%	0.5%	28.7%	1.8%
CCOC(=O)c1c(-c2ccccc2)csc1NC(=O)/C(C#N)=C/c1ccc(O)c(OC)c1	-4.2%[46.1 µM]	-6.3%	28.2µM*	-0.9%	13.1%	2.3%
COc1ccc(Cn2c(SCc3ccc(C(=O)NCc4ccccc4F)cc3)nc3cccnc32)cc1	/	/	31.6µM*	/	/	-5.3%
CC1=C(c2ccc(C)c(C)c2)S(=O)(=O)N(Cc2ccc(C(=O)NCc3ccc(C)cc3)cc2)C1=O	/	/	11.2µM*	/	/	-3.4%
CC12C=CC(=O)C=C1CCC1C2C(O)CC2(C)C1CCC2(O)C(=O)COC(=O)CCC(=O)O (stereo unspecified)	/	/	/	/	/	-2.9%
Cc1cccc(NS(=O)(=O)c2ccc(C(C)(C)C)cc2)n1	3.3%	0.8%	4.3%	-6.1%	-1.1%	-1.1%
CC(C)c1ccc(S(=O)(=O)c2nnn3c2nc(N2CCCCC2)c2sccc23)cc1	/	/	25.1µM*	/	/	-2.3%
Cc1cc2nnc(SC(C)C)n2c2ccccc12	4.6%[46.1 µM]	-5.5%	28.2µM*	8.1%	22.5%	-5.1%
Cc1ccccc1CN1CCc2nnc(C(C)NC(=O)c3cc(F)ccc3F)n2CC1 (stereo unspecified)	/	/	/	/	/	-3.7%

Source: PubChem BioAssay (National Center for Advancing Translational Sciences (NCATS))
